# Assay results taken from PubChem BioAssay (NCATS).
# Records with an inconclusive call do not appear. Entries that show only a call come without a potency. Active and inactive are the calls of the source. The call rests on the fitted dose curve.
# Tests used:
# [1] = Cytotoxicity counterscreen for inhibitors of SARS-CoV-2 cell entry (AID 1645845); conditions: cell viability (SARS-CoV-2 entry assay cells); series mostly up to 57.1 µM; further: nearly all actives have a fitted effect of over 50% in size
# Procedure, shortened: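 HEK293-ACE2 cells (Expi293F stably expressing human ACE2) seeded overnight, then compound for 1 h plus 48 h at 37C. Viability as ATP content by luminescence; normalized to wells with cells and media-only wells.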
# [2] = Primary qHTS to identify inhibitors of SARS-CoV-2 cell entry (AID 1645846); conditions: SARS-CoV-2 pseudovirus cell entry assay, luminescence; activity change, negative = inhibition: at 57.1 µM (top of the series) unless noted; series mostly up to 57.1 µM; further: nearly all actives have a fitted effect of over 45% in size
# Procedure, shortened: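 HEK293 cells stably expressing human ACE2, pre-treated 1 h with compound, then infected with MLV particles pseudotyped with Wuhan-Hu-1 spike (C-terminal 19-aa truncation). Luciferase luminescence after 48 h at 37 °C, normalised to spike PP and bald PP.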
Compound,Potency [1],outcome [2],Potency [2],"activity change, negative = inhibition [2] [%]"
O=P(O)(O)C(O)(Cn1ccnc1)P(=O)(O)O,inactive,inactive [at 5.25 µM],,
CO[C@@]1(NC(=O)CSCC#N)C(=O)N2C(C(=O)O)=C(CSc3nnnn3C)CS[C@@H]21,inactive,,inactive,
Nc1ccc(S(=O)(=O)c2ccc(N)cc2)cc1,inactive,,inactive,
CC(=O)NS(=O)(=O)c1ccc(N)cc1,inactive,,inactive,
CC[C@H](C)[C@H](N)C(=O)O,inactive,,inactive,
O=C(O)Cc1cccc2ccccc12,inactive,,inactive,
CC(=O)Nc1ccc(CC(=O)O)cc1,inactive,,inactive,
CC(C(=O)O)c1ccc(C(=O)c2ccccc2)s1 (centres undefined),inactive,,inactive,
COc1nccnc1NS(=O)(=O)c1ccc(N)cc1,inactive,,inactive,
O=C(O)c1cc(O)c(O)c(O)c1,inactive,,inactive,
O=C(O)CCCCCCCC(=O)O,inactive,,inactive,
NCc1ccc(S(N)(=O)=O)cc1,inactive,,inactive,
CC(=O)OCC(=O)[C@@]1(OC(C)=O)[C@@H](C)C[C@H]2[C@@H]3C[C@H](F)C4=CC(=O)C=C[C@]4(C)[C@@]3(F)[C@@H](O)C[C@@]21C,inactive,,inactive,
CC(=O)N=c1sc(S(N)(=O)=O)nn1C,inactive,,,-31.8
CN1C(CSCC(F)(F)F)Nc2cc(Cl)c(S(N)(=O)=O)cc2S1(=O)=O (centres undefined),inactive,,,-21.3
CCCc1ccc(OCC(=O)N2CCN(C(=O)COc3ccc(CCC)cc3OC)CC2)c(OC)c1,inactive,,,-6.24
CN=C(NC#N)NCCSCc1nc[nH]c1C,inactive,,,4.18
